The results in this text go back to the supplement of paper PMC10849652.

The full data set covers some 7,900 targets. This sample favours those with a hit. About 0.6% of all pairs of compound and target were hits. Values without a mark were called inactive.

Holding throughout (experiment): log2 fold change, soluble protein after heating vs DMSO (PISA); higher = thermal stabilisation; K562 cells, 10 uM, 30 min; active = over 0.2 and 3.5 SD of the protein, either way, in both replicates (recomputed)
Compound in assay [1]: NC(=O)Nc1cc(-c2cccc(F)c2)sc1C(=O)N[C@H]1CCCNC1
In a few lines:
(§1)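 Soluble protein was defined as the supernatant after 21,000xg for 90 min. It came from K562 cells at 2×10^6 cells/mL given 10 μM compound for 30 min, heated in aliquots for 3 min across 48°C-58°C, pooled, and extracted in PBS with 0.5% NP-40 at 4°C, and was quantified by TMTpro 16plex LC-MS/MS with equalised channel sums. Thermal stability against control samples, from duplicates, is reported as log2 fold change.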

Compound in assay [2]: NC(=O)c1cnc(N[C@@H]2CCCC[C@@H]2N)nc1Nc1cccc(-n2nccn2)c1
In a few lines:
as §1

Compound in assay [3]: NC1(c2ccc(-c3nc4ccn5c(=O)[nH]nc5c4cc3-c3ccccc3)cc2)CCC1
In a few lines:
as §1

Compound in assay [4]: Nc1ccccc1NC(=O)c1ccc(CNC(=O)OCc2cccnc2)cc1 [entinostat]
In a few lines: as §1

Compound in assay [5]: O=C(CCCCCCC(=O)Nc1ccccc1)NO [vorinostat]
In a few lines: as §1

Compound in assay [6]: O=C(O)c1ccc2c(c1)nc(Nc1cccc(Cl)c1)c1ccncc12 [silmitasertib]
In a few lines: as §1

Compound in assay [7]: NCC(=O)Nc1ccc(-n2nc(C(F)(F)F)cc2-c2ccc3c(ccc4ccccc43)c2)cc1
In a few lines: as §1

Compound in assay [8]: O=C1NC(=O)C(c2cnc3ccccn23)=C1c1cn2c3c(cc(F)cc13)CN(C(=O)N1CCCCC1)CC2
In a few lines:
as §1

Compound in assay [9]: O=C(CCCCCCNC(=O)c1cnc(N(c2ccccc2)c2ccccc2Cl)nc1)NO [citarinostat]
In a few lines: as §1

Compound in assay [10]: c1cc(OCCN2CCCCC2)cc(-c2n[nH]c3ccc(-c4nnc[nH]4)cc23)c1
In a few lines: as §1

Compound in assay [11]: c1cn2cc(-c3ccc4cn[nH]c4c3)nc(Nc3ccc(N4CCOCC4)cc3)c2n1 [entospletinib]
In a few lines:
as §1

Chain of UniProt P41208 (P41208 whole entry, looked up): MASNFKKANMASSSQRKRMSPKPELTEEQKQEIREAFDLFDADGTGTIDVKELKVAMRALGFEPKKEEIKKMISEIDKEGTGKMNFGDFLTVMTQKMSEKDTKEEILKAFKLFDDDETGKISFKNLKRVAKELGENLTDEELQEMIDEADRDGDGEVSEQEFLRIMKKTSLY
Chain of UniProt Q5BKX5 (Q5BKX5 whole entry, looked up): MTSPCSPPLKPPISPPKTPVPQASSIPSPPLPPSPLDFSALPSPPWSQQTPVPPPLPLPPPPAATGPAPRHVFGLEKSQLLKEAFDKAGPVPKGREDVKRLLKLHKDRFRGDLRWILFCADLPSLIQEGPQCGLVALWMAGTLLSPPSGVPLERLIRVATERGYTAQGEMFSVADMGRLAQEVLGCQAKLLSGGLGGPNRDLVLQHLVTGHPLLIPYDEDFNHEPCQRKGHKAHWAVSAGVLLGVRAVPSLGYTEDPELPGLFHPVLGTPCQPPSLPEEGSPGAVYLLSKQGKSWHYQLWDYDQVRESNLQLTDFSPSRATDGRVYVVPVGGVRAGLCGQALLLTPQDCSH
Chain of UniProt Q9H9S4 (Q9H9S4 whole entry, looked up): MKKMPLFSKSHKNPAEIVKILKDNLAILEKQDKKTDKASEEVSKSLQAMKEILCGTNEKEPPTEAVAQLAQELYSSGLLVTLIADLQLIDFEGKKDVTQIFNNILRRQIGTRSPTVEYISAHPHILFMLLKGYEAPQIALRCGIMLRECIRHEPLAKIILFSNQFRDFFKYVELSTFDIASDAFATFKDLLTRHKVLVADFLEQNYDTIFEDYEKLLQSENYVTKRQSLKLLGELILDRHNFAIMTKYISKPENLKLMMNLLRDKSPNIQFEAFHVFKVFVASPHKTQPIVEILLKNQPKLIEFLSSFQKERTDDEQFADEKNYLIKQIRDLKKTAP
Chain of UniProt P55211 (P55211 whole entry, looked up): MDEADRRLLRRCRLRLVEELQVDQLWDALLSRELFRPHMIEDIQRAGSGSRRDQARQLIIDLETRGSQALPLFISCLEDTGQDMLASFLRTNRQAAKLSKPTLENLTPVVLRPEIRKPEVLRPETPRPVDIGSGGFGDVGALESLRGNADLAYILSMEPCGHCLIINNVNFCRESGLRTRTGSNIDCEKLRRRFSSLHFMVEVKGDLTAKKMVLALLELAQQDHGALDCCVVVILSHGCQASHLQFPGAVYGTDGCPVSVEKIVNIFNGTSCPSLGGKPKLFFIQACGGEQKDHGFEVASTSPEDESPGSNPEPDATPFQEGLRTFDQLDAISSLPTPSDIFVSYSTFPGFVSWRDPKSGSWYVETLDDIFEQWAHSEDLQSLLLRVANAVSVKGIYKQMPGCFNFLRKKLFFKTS
Chain of UniProt P51636 (P51636 whole entry, looked up): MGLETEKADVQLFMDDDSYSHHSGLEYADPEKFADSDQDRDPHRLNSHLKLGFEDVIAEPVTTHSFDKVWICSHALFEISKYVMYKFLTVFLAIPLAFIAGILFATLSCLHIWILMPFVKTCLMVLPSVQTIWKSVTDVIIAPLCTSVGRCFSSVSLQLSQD
Chain of UniProt O60583 (O60583 whole entry, looked up): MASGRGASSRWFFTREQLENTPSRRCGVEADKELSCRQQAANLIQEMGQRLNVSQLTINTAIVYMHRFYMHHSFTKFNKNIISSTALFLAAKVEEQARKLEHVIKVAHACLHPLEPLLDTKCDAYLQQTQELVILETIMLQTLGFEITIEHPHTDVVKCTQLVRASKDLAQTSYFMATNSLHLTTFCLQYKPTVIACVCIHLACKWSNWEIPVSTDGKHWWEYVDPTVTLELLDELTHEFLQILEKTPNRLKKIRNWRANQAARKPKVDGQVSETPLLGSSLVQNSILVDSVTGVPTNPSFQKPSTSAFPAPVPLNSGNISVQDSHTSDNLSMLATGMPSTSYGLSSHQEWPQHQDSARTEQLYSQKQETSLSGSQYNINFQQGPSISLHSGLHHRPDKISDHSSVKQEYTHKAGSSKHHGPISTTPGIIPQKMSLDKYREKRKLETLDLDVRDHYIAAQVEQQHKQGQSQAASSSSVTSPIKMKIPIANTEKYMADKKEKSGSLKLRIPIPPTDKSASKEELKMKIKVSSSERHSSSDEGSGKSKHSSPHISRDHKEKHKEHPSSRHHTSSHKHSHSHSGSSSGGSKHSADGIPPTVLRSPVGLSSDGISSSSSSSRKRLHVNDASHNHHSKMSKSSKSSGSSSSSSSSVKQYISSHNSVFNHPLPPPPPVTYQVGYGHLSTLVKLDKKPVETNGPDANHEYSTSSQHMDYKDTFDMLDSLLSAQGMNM
Chain of UniProt Q96LT7 (Q96LT7 whole entry, looked up): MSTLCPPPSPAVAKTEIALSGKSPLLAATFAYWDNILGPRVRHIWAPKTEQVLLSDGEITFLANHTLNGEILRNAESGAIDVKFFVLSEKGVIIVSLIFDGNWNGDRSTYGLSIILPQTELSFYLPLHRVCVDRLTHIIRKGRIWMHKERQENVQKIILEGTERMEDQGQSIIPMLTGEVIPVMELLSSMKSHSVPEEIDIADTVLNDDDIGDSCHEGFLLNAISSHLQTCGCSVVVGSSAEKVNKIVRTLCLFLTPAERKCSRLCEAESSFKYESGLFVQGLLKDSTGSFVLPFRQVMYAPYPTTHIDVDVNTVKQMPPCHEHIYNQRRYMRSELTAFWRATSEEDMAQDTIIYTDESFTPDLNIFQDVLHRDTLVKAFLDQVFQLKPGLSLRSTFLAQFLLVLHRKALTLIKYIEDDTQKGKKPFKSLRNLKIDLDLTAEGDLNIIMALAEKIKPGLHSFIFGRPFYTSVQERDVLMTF
Chain of UniProt Q9NRR8 (Q9NRR8 whole entry, looked up): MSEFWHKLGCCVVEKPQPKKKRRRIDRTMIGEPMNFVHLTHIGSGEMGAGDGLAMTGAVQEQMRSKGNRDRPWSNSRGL
Chain of UniProt O15182 (O15182 whole entry, looked up): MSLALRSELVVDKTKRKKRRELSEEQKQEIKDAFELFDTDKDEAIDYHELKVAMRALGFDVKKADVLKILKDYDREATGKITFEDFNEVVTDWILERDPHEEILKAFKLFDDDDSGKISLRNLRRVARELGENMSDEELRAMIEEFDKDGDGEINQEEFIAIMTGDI
Chain of UniProt O95628 (O95628 whole entry, looked up): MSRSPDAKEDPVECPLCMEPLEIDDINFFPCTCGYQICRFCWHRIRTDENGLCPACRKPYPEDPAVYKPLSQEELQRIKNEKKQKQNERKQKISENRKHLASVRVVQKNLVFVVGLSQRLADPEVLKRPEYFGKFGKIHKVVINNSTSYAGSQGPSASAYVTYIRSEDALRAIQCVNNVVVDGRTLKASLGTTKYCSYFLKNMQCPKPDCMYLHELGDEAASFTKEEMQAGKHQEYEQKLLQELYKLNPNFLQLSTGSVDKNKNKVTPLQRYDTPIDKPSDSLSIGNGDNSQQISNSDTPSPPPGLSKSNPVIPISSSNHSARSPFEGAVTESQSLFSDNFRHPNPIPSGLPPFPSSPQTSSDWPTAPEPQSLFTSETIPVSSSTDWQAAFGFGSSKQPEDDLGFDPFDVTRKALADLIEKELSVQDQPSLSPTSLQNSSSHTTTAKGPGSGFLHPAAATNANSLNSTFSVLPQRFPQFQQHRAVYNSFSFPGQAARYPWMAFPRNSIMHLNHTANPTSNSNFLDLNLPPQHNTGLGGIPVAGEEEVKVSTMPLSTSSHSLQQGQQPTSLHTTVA
Chain of UniProt Q9UBY8 (Q9UBY8 whole entry, looked up): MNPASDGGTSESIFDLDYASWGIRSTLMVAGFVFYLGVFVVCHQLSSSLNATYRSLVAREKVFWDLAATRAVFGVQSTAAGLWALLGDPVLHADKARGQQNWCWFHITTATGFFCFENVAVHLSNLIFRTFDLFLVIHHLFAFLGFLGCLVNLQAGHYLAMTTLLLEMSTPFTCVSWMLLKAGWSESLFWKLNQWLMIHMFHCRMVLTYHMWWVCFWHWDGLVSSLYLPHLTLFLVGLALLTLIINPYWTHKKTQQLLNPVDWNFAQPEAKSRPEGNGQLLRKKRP
Chain of UniProt O75503 (O75503 whole entry, looked up): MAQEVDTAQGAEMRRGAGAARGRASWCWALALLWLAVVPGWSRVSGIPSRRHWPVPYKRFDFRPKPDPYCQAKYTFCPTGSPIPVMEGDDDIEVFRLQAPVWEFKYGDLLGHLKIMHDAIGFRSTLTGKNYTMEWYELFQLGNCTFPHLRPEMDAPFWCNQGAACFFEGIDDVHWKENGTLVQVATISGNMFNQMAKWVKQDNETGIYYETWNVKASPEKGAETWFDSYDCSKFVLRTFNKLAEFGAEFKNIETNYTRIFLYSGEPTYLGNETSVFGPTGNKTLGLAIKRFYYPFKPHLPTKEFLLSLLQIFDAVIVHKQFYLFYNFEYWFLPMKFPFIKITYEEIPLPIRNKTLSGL
Chain of UniProt Q14746 (Q14746 whole entry, looked up): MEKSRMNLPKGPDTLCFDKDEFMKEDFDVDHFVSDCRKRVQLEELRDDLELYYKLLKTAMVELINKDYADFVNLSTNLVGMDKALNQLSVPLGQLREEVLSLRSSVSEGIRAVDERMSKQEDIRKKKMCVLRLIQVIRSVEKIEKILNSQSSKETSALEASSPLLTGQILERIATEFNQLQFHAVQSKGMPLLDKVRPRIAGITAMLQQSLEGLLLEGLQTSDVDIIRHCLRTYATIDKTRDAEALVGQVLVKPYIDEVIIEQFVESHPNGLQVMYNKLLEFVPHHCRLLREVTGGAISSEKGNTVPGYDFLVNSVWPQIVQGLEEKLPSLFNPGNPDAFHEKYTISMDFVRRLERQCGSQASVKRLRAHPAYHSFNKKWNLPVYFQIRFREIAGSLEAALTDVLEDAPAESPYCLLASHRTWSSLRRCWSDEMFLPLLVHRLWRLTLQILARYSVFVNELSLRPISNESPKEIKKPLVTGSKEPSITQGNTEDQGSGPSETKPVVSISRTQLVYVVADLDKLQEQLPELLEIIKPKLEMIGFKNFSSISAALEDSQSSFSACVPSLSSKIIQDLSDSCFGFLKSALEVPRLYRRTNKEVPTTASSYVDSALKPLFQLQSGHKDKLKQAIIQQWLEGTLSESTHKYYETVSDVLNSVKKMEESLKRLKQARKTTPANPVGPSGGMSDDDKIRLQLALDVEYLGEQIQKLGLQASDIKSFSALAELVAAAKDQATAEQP

On to CAV2 (UniProt P51636), for which the log2 fold change in assay [1] is -0.251; in assay [2], -0.041; in assay [3], 0.027; in assay [4] it was -0.088; in assay [5], 0.147; in [6], 0.106.

As for C9orf72 (UniProt Q96LT7), the log2 fold change is 0.028 in assay [1]; -0.041 in [2]; -0.148 in [3]; -0.009 in [7]; -0.011 in [4]; 0.232 in assay [5]. The log2 fold change was -0.067 in assay [6] and -0.011 in assay [8].

On to CLN8 (UniProt Q9UBY8), for which the log2 fold change was -0.062 in assay [1]; -0.002 in assay [2]; 0.334 in assay [3]; 0 in assay [7]; 0.058 in assay [4]; -0.061 in [5]. For the same target, the log2 fold change is 0.064 in assay [9], 0.075 in assay [6], -0.095 in assay [10] and 0.022 in [11].

CETN3 (UniProt O15182): the log2 fold change was -0.016 in assay [1]; -0.059 in [2]; -0.031 in [3]; -0.102 in assay [7]; 0.033 in assay [4]; -0.126 in [5]. For the same target, the log2 fold change in assay [9] is -0.002; in assay [6] it was 0.032; in assay [8], -0.1; in assay [10], -0.061; in [11] it was 0.025.

Take CAB39L (UniProt Q9H9S4): the log2 fold change in [1] is 0.035; in [2], 0.083; in assay [7], -0.162; in assay [4], -0.016; in [5] it was -0.197; in assay [9], -0.093. Moreover, the log2 fold change was -0.043 in assay [8], -0.101 in [10] and 0.154 in assay [11].

In the case of CASP9 (UniProt P55211), the log2 fold change in [1] is 0.059; in [2], -0.234; in assay [7] it was -0.111; in assay [4], -0.098; in assay [5], 0.045; in assay [9], 0.05. Besides, the values for the log2 fold change in [8], in assay [10] and in assay [11] were -0.057, 0.054 and -0.211, respectively.

Regarding CENPE (UniProt Q02224), the log2 fold change in [1] was 0.127; in [2], 0.731; in assay [7], 0.114; in [4] it was -0.153; in assay [5], -0.238.

On to CDK4 (UniProt P11802), for which the log2 fold change was 0.015 in [1]; -0.293 in assay [2]; -0.074 in [3]; 0.02 in [7]; -0.006 in assay [4]; 0.076 in assay [9]. Further, the log2 fold change in assay [6] is 0.193; in assay [8] it was 0.184; in [10], 0.005; in [11] it was -0.069.

Turning to CLN5 (UniProt O75503), the log2 fold change is -0.133 in [1]; -0.41 in assay [2]; -0.858 (active) in [3]; 0.02 in assay [4]; -0.087 in [5]; 0.192 in assay [6]. Further, the log2 fold change in assay [8] was -0.014.

For the target CETN2 (UniProt P41208), the log2 fold change is -0.051 in assay [1]; 0.024 in assay [2]; 0.102 in assay [3]; 0.076 in [7]; -0.033 in assay [4]; -0.122 in [5]. Further, the log2 fold change is -0.1 in assay [9]; -0.028 in assay [6]; -0.027 in [8]; -0.091 in [10]; 0.057 in assay [11].

For the target CCNT2 (UniProt O60583), the log2 fold change is -0.045 in [1]; 0.042 in assay [2]; 0.054 in [3]; 0.076 in [4]; 0.223 in assay [5]; 0.06 in [9]. In addition, the log2 fold change is -0.06 in assay [6], -0.032 in [8], -0.089 in [10] and -0.05 in [11].

Take COG2 (UniProt Q14746): the log2 fold change in assay [1] was -0.07; in [2] it was -0.513; in assay [3], -0.487; in assay [4] it was 0.138; in assay [9], 0.101; in [6] it was 0.248. Also, the log2 fold change was -0.031 in assay [8], 0.34 in assay [10] and -0.103 in assay [11].

On to CPSF1 (UniProt Q10570), for which the log2 fold change in assay [1] was 0.024; in [2], 0.069; in assay [3], 0.059; in assay [7], 0.006; in assay [4] it was -0.023; in assay [5], 0.012. Also, the log2 fold change in assay [9] was -0.025; in assay [6], 0.052; in assay [8], 0.099; in assay [10], -0.139; in assay [11], 0.037.

As to CDC42SE1 (UniProt Q9NRR8), the log2 fold change in assay [1] is -0.244; in assay [2] it was 0.055; in assay [3], -0.065; in assay [7] it was -0.002; in assay [4], -0.042; in assay [9] it was -0.048. Further, the log2 fold change in [6] was 0.128; in [8], -0.065; in assay [10], -0.103; in [11], 0.141.

For the target C19orf54 (UniProt Q5BKX5), the log2 fold change is 0.098 in assay [1]; 0.004 in assay [2]; 0.086 in assay [7]; -0.111 in [4]; -0.064 in assay [5]; -0.09 in [9]. The log2 fold change was -0.05 in assay [8], -0.121 in [10] and 0.17 in assay [11].

As for CLCN5 isoform 2 (UniProt P51795), the log2 fold change in [7] was 0.004; in assay [5], 0.062; in assay [9] it was 0.045; in assay [10] it was -0.114; in [11], -0.014.

On to CNOT4 isoform 9 (UniProt O95628), for which the log2 fold change in assay [2] was -0.115; in assay [3], -0.077; in assay [7], 0.11; in [5] it was -0.003; in [9], -0.038; in assay [6], 0.024. The log2 fold change in assay [10] is 0.178; in [11], 0.02.
